Data from PubChem BioAssay AID2148 (The Scripps Research Institute Molecular Screening Center, 2009).
About 1,500 (62%) of roughly 2,400 compounds were called active. So high a share suggests a set chosen from earlier hits. These entries were drawn from the full list. A number with no mark means an inactive call. No stated cut-off is given here; in the data, active means inhibition above about 22%; inactive means the rest.

target: Melanin-concentrating hormone receptor 1 (Homo sapiens) (UniProt Q99705); assay: antagonism of human MCHR1 receptor – cell-based, fluorescence, counter-screen for GPR7 antagonist project (AID 2148); conditions: MCHR1-expressing cells, fluorescence antagonist assay; at 4.4 µM; hits give high values;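 further: 0% = vehicle with agonist and 100% = vehicle without agonist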

| SMILES | inhibition |
| --- | --- |
| O=C(Nc1ccccc1F)c1ccc2c(c1)OCO2 | 2.37% |
| CCN(CC)CCOCCOc1ccc(Cl)c2ccccc12 | 19.4% |
| N=c1c2c(-c3ccccc3)c(-c3ccccc3)n(Cc3ccccc3)c2ncn1CCCO | 38.1% (active) |
| CCc1ccc(N(C(=O)c2csnn2)C(C(=O)NC2CCCCC2)c2ccncc2)cc1 (stereo unspecified) | 17.6% |
| Cc1cccc(-c2nc3ccc(C(=O)NCCN4CCN(C)CC4)cc3nc2-c2cccc(C)c2)c1 | 34.7% (active) |
| Cc1ccc(CNC(=O)C2CCN(S(=O)(=O)c3ccc4nc5c(c(C(=O)O)c4c3)CC(C)CC5)CC2)cc1 (stereo unspecified) | 10.8% |
| COc1ccc([N+](=O)[O-])cc1N(CC(O)CN(CC(C)C)CC(C)C)S(=O)(=O)c1ccc(C)cc1 (stereo unspecified) | 66% (active) |
| COc1ccc(N=C2SC(C(=O)Nc3ccc(F)cc3)CC(=O)N2C)cc1 (stereo unspecified) | 3.76% |
| Cc1cc(OC(C)C(=O)NC2CC(C)(C)NC(C)(C)C2)c2c(C)cc(=O)oc2c1 (stereo unspecified) | -9.17% |
| CCOC(=O)C1CSC(CC(=O)Nc2ccc(OCC)cc2)C(=O)N1 (stereo unspecified) | 3.62% |
| O=C(NCCCN1CCOCC1)c1ccc2c(c1)N(Cc1cccc(F)c1)C(=O)c1ccccc1S2 | 25.3% (active) |
| O=C(Nc1ccc2c(c1)OCO2)C1CC(c2c(F)cccc2Cl)=NO1 (stereo unspecified) | 2.22% |
| CS(=O)(=O)Nc1cccc(C2=NN(S(=O)(=O)c3ccccc3)C(c3cccs3)C2)c1 (stereo unspecified) | 25.9% (active) |
| Cc1ccccc1Nc1nnc(SCC(=O)c2cc3ccccc3o2)s1 | 10.6% |
| CS(=O)(=O)N(Cc1ccc(Cl)cc1)c1ccc(C(=O)NCCSCc2ccco2)cc1 | 22.2% (active) |
| COc1ccccc1N1CCN(c2ncnc3sc(C)c(-c4ccccc4)c23)CC1 | 56.4% (active) |
| Cc1cccc(CS(=O)(=O)c2ncc(Cl)c(C(=O)Nc3ccc(F)cc3)n2)c1 | 92.1% (active) |
| CC1(C)CC(CNCCC(c2ccc(F)cc2)c2ccco2)CCO1 (stereo unspecified) | 23.9% (active) |
| COc1ccc(CS(=O)/C(Cl)=C(/Cl)C(=O)Nc2ccc(OC)nc2)cc1 (stereo unspecified) | 63.9% (active) |
| CC(=O)N1CCCc2cc(S(=O)(=O)N3CCCC(C(=O)N4CCN(c5cccc(Cl)c5)CC4)C3)ccc21 (stereo unspecified) | 71.3% (active) |
| O=C(CC(=O)Nc1ccc(Cl)c(Cl)c1)N/N=C/c1ccc(O)cc1 | 12.4% |
| COc1ccc(C2Nc3ccccc3C(=O)N2Cc2ccccc2)cc1Cn1nnc2ccccc21 (stereo unspecified) | 32.1% (active) |
| Cc1ccccc1NC(=S)NC(=O)Cc1ccc(Cl)cc1 | 65.3% (active) |

| SMILES | inhibition |
| --- | --- |
| CCc1ccc(OCC2c3cc(OC)c(OC)cc3CCN2C(C)=O)cc1 (stereo unspecified) | 29.6% (active) |
| Fc1ccc(-c2ccc(-c3nn4c(-c5ccco5)nnc4s3)o2)cc1 | 12.7% |
| CCN1CCN(c2c(Cl)cccc2NC(=O)c2ccc(Br)o2)CC1 | 21% |
| O=C(CCc1ccccc1)Nc1ccc(NC(=O)C2CC2)nc1 | 4.99% |
| Cc1ccc(NC(=O)CN2CCC3(O)CCCCC3C2c2ccc3c(c2)OCO3)c(C)c1 (stereo unspecified) | 24.9% (active) |
| COc1ccccc1N(C(=O)Cn1nnc2ccccc21)C(C(=O)NCc1ccco1)c1ccc(C)o1 (stereo unspecified) | 25.9% (active) |
| N#CC1=C(SCc2ccc(C#N)cc2)N=C(N)C(c2nc(-c3ccccc3)cs2)C12CCCCC2 (stereo unspecified) | 24.5% (active) |
| O=C(NCCCN1CCN(c2ccc(F)cc2)CC1)Nc1ccc([N+](=O)[O-])cc1 | 65.1% (active) |
| CN(C)CCCN(C(=O)c1ccc(S(=O)(=O)N2CCCc3ccccc32)cc1)c1nc2ccc(F)cc2s1 | 72.1% (active) |
| O=C(CSc1nnc(-c2ccco2)o1)NCC(=O)c1ccccc1 | 19.5% |
| CCc1ccc(NC(=O)c2ccc(Cn3cc([N+](=O)[O-])cn3)cc2)cc1 | 35.1% (active) |
| S=C(NCCc1ccccc1)Nc1ccccc1 | 33.6% (active) |
| CCN1CCN(c2ccc([N+](=O)[O-])cc2C(=O)c2ccc(Cl)cc2)CC1 | 41.1% (active) |
| Clc1ccc(-c2cc(C3CCNCC3)[nH]n2)c(Cl)c1 | 35.6% (active) |
| Cc1ccc(NC(=O)CN2C(=O)NC(C)(c3ccc(Cl)cc3)C2=O)c(Br)c1 (stereo unspecified) | 6.97% |
| COc1cccc(CNCCc2c[nH]c3ccccc23)c1OCc1ccccc1F | 83.6% (active) |
| CCc1ccc2nc(N(CCCN(C)C)C(=O)c3ccc4c(c3)OCCO4)sc2c1 | 31.3% (active) |
| Cc1ccc(NC2=C(Cl)C(=O)OC2OC(=O)c2ccccc2C)cc1 (stereo unspecified) | 39.7% (active) |
| COc1cc(OC)c(-n2cc(-c3ccc(Cl)cc3)[nH]c2=O)cc1Cl | 53.2% (active) |
| C=CCNC(=O)COC(=O)c1ccccc1C(=O)N(C)C1CCCCC1 | -2.95% |
| CCN(CC)Cc1c(C(=O)OC)nnn1-c1nonc1N | 5.07% |
| COc1ccccc1Oc1ccc(S(=O)(=O)Nc2cccnc2)cc1 | 39.9% (active) |
| Cc1ccccc1CN1C(=O)c2ccccc2Sc2ccc(C(=O)NCCCN3CCOCC3)cc21 | 17% |
